Experimental data reported in PubChem BioAssay AID2284061 (EPA ToxCast).
Records with an inconclusive call do not appear. Calls of active or inactive are those of the source. The calls were made as follows: active = hit-call score of the fitted dose curve at least 0.9, where 1 is the maximum; inconclusive = response in the unintended direction; inactive = score below 0.9.

Each compound was assayed against human Akt3 (PKBgamma) AGC Kinase, AKT3 (gene 10000) (UniProt Q9Y243) (assay: ERF_FR_ENZ_hAKT3: Eurofins (ERF) Enzymatic Radiometric [Km ATP] KinaseProfiler LeadHunter Assay for human Akt3 (PKBgamma) AGC Kinase).
Sequence of human Akt3 (PKBgamma) AGC Kinase, AKT3 (gene 10000) (Q9Y243 whole entry, looked up): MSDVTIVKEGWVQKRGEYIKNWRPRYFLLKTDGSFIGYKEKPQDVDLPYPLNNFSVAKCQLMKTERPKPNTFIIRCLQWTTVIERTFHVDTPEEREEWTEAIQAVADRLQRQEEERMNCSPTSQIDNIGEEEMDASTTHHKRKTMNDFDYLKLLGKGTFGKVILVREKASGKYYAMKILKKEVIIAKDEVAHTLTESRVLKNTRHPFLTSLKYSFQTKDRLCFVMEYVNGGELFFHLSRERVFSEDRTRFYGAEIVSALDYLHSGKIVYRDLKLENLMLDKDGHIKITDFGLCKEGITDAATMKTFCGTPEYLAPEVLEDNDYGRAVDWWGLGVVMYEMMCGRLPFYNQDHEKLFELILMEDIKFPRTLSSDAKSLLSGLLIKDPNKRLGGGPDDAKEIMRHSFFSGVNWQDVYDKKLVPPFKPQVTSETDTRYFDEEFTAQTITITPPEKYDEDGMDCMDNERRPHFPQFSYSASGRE
Procedure: ERF_FR_ENZ_hAKT3 is a biochemical, single-readout assay that uses extracted gene-proteins in a cell-free assay. Measurements were taken 0.5 hour after chemical dosing in a 96-well plate. See Akt3 (PKBgamma) Human AGC Kinase Enzymatic LANCE Assay [Km ATP], Cerep.ERF_FR_ENZ_hAKT3 is an assay component calculated from the ERF_FR_ENZ_hAKT3 assay. It is designed to measure enzyme activity using a type of enzyme reporter as detected by fluorescence intensity with LANCE technology.Data from the assay component ERF_FR_ENZ_hAKT3 was analyzed at the assay endpoint, ERF_FR_ENZ_hAKT3, in the positive analysis fitting direction relative to DMSO as the negative control and baseline of activity. Using a type of enzyme reporter, loss-of-signal activity can be used to understand changes in enzymatic activity as they relate to gene AKT3. To generalize the intended target to other relatable targets, this assay endpoint is annotated to the kinase intended target family, where the subfamily is serine/threonine kinase.
PKBb (h) is incubated with 8 mM MOPS pH 7.0, 0.2 mM EDTA, 30 uM […], 10 mM MgAcetate and [g- 33P]-ATP (specific activity and concentration as required). The reaction is initiated by the addition of the Mg/ATP mix. After incubation for 40 minutes at room temperature, the reaction is stopped by the addition of phosphoric acid to a concentration of 0.5%. […]

Row | SMILES | outcome
1 | COc1cc(CCC(=O)CC(=O)CCc2ccc(O)c(OC)c2)ccc1O | inactive
2 | O=C(/C=C/c1ccc(O)cc1)CC(=O)/C=C/c1ccc(O)cc1 | inactive
